# Many of the other results were omitted from the sample, so hits are more common in it than they were.
# Pf Dd2 inh: inhibitors of Plasmodium falciparum Dd2 growth. 120,000 tested, 4.3% active. P. falciparum Dd2 growth, SYBR Green, 72 h. Potency, µM (titrated, usually from 28.9 µM), for inactives: top-dose activity, negative = inhibition, most hits filed as inhibitors; active means well fitted inhibition curve with a large enough effect;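 further: plate controls were DMSO vehicle for no effect and reference drug for full effect; nearly all actives have a fitted effect of over 65% in size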
#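 Infected erythrocytes (Dd2, 0.3% parasitemia, 2.5% hematocrit final) are added to compound in RPMI-1640/Albumax II medium, grown 72 h at 37C in low oxygen, then lysed with saponin/Triton-X containing SYBR Green and read by fluorescence.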
# An asterisk follows results filed as active; i = inactive; [ ] = another dose, or the depositor's remark. Potency means the concentration at half of the fitted maximal effect.
SMILES,Pf Dd2 inh
N#CCn1nc2n(c1=O)CCN(C(=O)Cc1c[nH]c3ccccc13)CC2,19%
CCn1cc(S(=O)(=O)N[C@@H]2CCOC[C@H]2O)c(C)n1,4%
COCC[C@]1(O)CCN(C(=O)CCCc2ccccc2)C[C@H]1C,-8%
CC(C)NC(=O)CC[C@@H]1CNC(=O)[C@@H]2C[C@H](NC(=S)NCc3ccco3)CN12,-15%[44.1 µM]
CC(=O)c1ccc(NC(=O)Cn2ccn3nc(-c4ccccc4)c(CO)c3c2=O)cc1,i
CNC(=O)c1noc([C@@H]2CC(F)(F)CN2C(=O)CC2=CCCCC2)n1,14%
COC(=O)c1scc(-c2ccc(C)cc2)c1S(=O)(=O)Nc1ccc(F)cc1F,4%
CC(C)c1ccc(N2C(=O)CSC23C(=O)N(Cc2cccc(F)c2)c2ccccc23)cc1 (stereo not given),-13%
O=C(Cn1c(=O)n(Cc2ccc(C(=O)NCc3ccc4c(c3)OCO4)cc2)c(=O)c2ccccc21)Nc1ccccc1F,i
CCCCCC(=O)N[C@H]1C[C@@H](Cc2cc(COC(=O)CCCCC)on2)C1(C)C,-6%[44.1 µM]
Cc1cnc(C(=O)N2CCC(N3C(=O)C(OCC4CC4)C34CCOCC4)CC2)cn1 (stereo not given),-14%
CC(C)(C)CC(=O)Nc1nc2c(s1)C[C@@H]1[C@](C)(CO)[C@H](O)CC[C@@]1(C)[C@@H]2CC(=O)Nc1ccccc1,11µM*
COc1cccc([S+](=O)([O-])N2CCC3(CC(C(C)C)=NO3)C2)c1 (stereo not given),1%
COc1ccc(NC(=O)Nc2cccn3nc(C(C)C)nc23)cc1,-23%
CCCNc1ncnc2onc(C)c12,-4%
C=CCN(C)C(=O)C[C@@H]1c2nc(NC(=O)c3cccs3)sc2C[C@@H]2[C@](C)(CO)[C@H](O)CC[C@]21C,11µM*
O=C(NCCCN1CCOCC1)c1ccc(N2CC3CC(C2)[C@H]2CCCC(=O)N2C3)nc1 (stereo not given in full),-30%
C=CCOC(=O)C1=C(C)N=C2SC=C(CC(=O)N3CCCC3)N2C1c1cccc(OC)c1OC (stereo not given),5µM*
O=C(Nc1ccc(F)cc1F)N1CCOC[C@H](Oc2ccc(C(F)(F)F)cc2)C1,2%[44.1 µM]
CCOc1ccc(N2CC(c3nc4ccccc4n3CCOc3ccccc3OC)CC2=O)cc1 (stereo not given),13µM*
CCCN(CCC)C(=O)CSc1nc2ccccc2c(=O)n1Cc1ccco1,11µM*
CCOC(=O)N1CCC(NC(=O)c2cnn(-c3ccc(C)cc3)c2C2CCN(C(=O)OC(C)(C)C)CC2)CC1,11µM*
CCOCCN1C(=O)COC[C@@H]1[C@H](O)c1ccc(NC(=O)c2ccco2)cc1,-15%[44.1 µM]
COc1ccc(-c2noc(N3CCN(c4ccc(C)cc4)C(C)C3)n2)cc1OC (stereo not given),1.6µM*
COc1ccccc1C(=O)N1CCC(n2c(=O)[nH]c3ccccc32)CC1,-3%
SMILES,Pf Dd2 inh
Cc1cc(C(=O)N2CCCn3ccnc3C2c2cnn(C)c2)n[nH]1 (stereo not given),0%
COc1ccccc1-c1ccc(CN2CC3CCC(C2)N3c2ccc(C(F)(F)F)cc2)cc1,-24%
O=C1CCNCCCC(CO)CCN1 (stereo not given),i
O=C(c1ccc2[nH]ccc2c1)N1CCC2(CC1)Nc1ccccc1NC2=O,-7%
O=C1NC(=NC2CCCC2)C2(CCN([S+](=O)([O-])c3cccc(C(F)(F)F)c3)C2)N1c1cc(F)cc(F)c1 (stereo not given),14%
O=C(Cc1ccccc1)N1CC[C@H]2COC(=O)N2c2cc(F)ccc2C1,-3%[44.1 µM]
CCOC(=O)c1ccc(NC(=O)C2CCCN(c3ncnc4onc(C)c34)C2)cc1 (stereo not given),7.9µM*
OC[C@@H]1CN(CC2CC2)C[C@H]1c1nc(-c2ccncc2)no1,0%
Cc1ccc(NC(=O)C(=O)NCC(c2cccnc2)N2CCN(Cc3ccccc3)CC2)cc1C (stereo not given),5.6µM*
Cc1cn2nnc(C(=O)NCc3ccco3)c2c(=O)[nH]1,18%
O=C(c1nc(-c2cccc(C(F)(F)F)c2)c2ccccn12)N1CCN(c2ncccn2)CC1,-2%
COc1ccc(N2CC(C(=O)NCCc3ccc(F)cc3)NC2=O)cc1 (stereo not given),-17%
Cc1ccc(CN2C(=O)NC3(CCN(C(=O)c4cccc(C#N)c4)CC3)C2=O)cc1,-5%
O=C(O)c1ccc(CN2Cc3[nH]cnc3C[C@H]2c2nc(-c3ccc4ccccc4c3)no2)cc1,i
CN1CCCC1c1nc(C2CN(C(=O)c3cnccn3)C2)no1 (stereo not given),i
CCOC(=O)N1CCc2c(sc3c2c(=O)n(CCc2ccccc2)c(=O)n3CC(=O)Nc2cccc(C)c2)C1,i
O=S(=O)(NC[C@H]1OC[C@@H](NCc2ccccn2)[C@@H]1O)c1ccccc1,i
COCCN(CCOC)S(=O)(=O)c1ccc(C(=O)Nc2sc3c(c2C(N)=O)CCCC3)cc1,8%
Cc1cnc(CCNC(=O)Nc2ccc3c(c2)OCCO3)n1C1CCC1,5µM*
O=C(C1CC1)N1CCC(O)(c2csc(CN3CCc4ccccc4C3)n2)CC1,-27%[44.1 µM]
Clc1ccc(CNc2nc(-c3ccccc3)no2)cc1,11µM*
CC(C)CC(=O)N1CCCCCC1CN1CCOCC1 (stereo not given),-15%
CCc1nc2cc(N3CCC(C(=O)O)CC3)cnc2nc1CC,i
CN1C[C@H]2CN(Cc3cn(C)c4ccccc34)CCN2C1=O,-28%[44.1 µM]
CCN(Cc1ccc(C)o1)C(=O)c1ccc2nc(-c3ccc(F)cc3)cn2c1,4%
SMILES,Pf Dd2 inh
COCc1cc(C)nc2sc(C(=O)Nc3ccc(OC(F)(F)F)cc3)c(N)c12,4µM*
CN1CCC([C@@H]2CN(C(=O)c3nn(C)c4ccccc34)C[C@H]2C(N)=O)CC1,3%
c1coc(-c2nc3ccccn3c2Nc2ccc3c(c2)OCCO3)c1,i
CCc1ccccc1NC(=O)Cn1c(-c2ccccc2)nc(C)cc1=O,-4%
CCOC(=O)c1cc(-c2ccc(C)cc2)n(CCC(=O)NCc2ccccc2)c1C,8.9µM*
CC1=C[C@@H](CNC(=O)c2cncnc2)[C@H](C(C)C)C[C@H]1Cc1nnc(-c2ccccc2F)o1,-5%
O=C1Nc2ccccc2C2(CCN(C(=O)c3ccccc3F)C2)O1 (stereo not given),-26%[44.1 µM]
Cc1ccccc1C(=O)N(C)Cc1ccccc1C(F)(F)F,-20%[44.1 µM]
CCN(Cc1ccccc1)S(=O)(=O)c1ccc(F)c(C(=O)Nc2cc(C)ccc2OC)c1,24%
COc1cccc(Nc2cc(-c3cccs3)nc3c(C)noc23)c1,i
Cc1nn(C)c2ncnc(N3CCCC(Cc4nc5ccccc5[nH]4)C3)c12 (stereo not given),-2%
CC(=O)Nc1ccc(CC(=O)N2CCCC(Cc3nncn3CC3CC3)C2)cc1 (stereo not given),-24%
O=C1CC(c2ccccc2)N(C(=O)CNC(=O)c2cc(CN3CCOCC3)on2)CCCCCN1 (stereo not given),4%

# From PubChem BioAssay
